ATXN2 expr inh – Primary qHTS for Inhibitors of ATXN expression. HEK-293 ATXN2-luciferase reporter, luminescence, 24 h. actives 0.72% (n = 360,000). AID 1745845, 2022. Potency, µM (highest dose often 57 µM), for the others: at the top dose activity change, negative = inhibition, usual class: inhibitors; further: on the % scale 0 is the no-effect control and ±100 the full control effect; nearly all actives have a fitted effect of over 55% in size
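qHTS (up to 57 uM final) was run with 24 h compound exposure of reporter cells at 37 °C. Each well was multiplexed: SteadyGlo luminescence measured ATXN2-luciferase expression after a fluorogenic Gly-Phe-AFC viability readout (25 uM final).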
GLP1R inv ag – qHTS of GLP-1 Receptor Inverse Agonists (Inhibition Mode); Glucagon-like peptide 1 receptor (Homo sapiens), P43220; HEK293 GLP-1R CRE-luciferase, luminescence, 24 h; GLP-1R form is constitutively active; Potency, µM (top dose mostly 38.3 µM), for inactives: at the highest dose activity change, negative = inhibition, actives largely listed as inhibitors; actives 1.6% (n = 410,000); AID 624417, 2012; further: on the % scale 0 is the no-effect control and ±100 the full control effect; nearly all actives have a fitted effect of over 55% in size
Target sequence (P43220 whole entry, looked up): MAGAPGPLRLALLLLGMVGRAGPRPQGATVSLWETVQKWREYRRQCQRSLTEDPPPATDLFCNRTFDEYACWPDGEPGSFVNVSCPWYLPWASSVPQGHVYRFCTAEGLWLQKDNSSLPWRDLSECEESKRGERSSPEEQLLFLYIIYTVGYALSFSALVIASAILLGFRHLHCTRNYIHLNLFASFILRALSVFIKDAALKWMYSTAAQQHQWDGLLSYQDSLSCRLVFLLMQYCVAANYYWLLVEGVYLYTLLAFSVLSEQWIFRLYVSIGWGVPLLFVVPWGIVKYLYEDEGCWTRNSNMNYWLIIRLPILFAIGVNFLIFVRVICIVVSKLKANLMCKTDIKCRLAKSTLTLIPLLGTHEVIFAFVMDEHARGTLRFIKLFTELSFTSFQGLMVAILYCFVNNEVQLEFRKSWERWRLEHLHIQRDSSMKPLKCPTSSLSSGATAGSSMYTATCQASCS
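Constitutively active GLP-1R drives a cAMP-responsive luciferase in stably transfected HEK293 cells; test compounds are added after overnight (12 h) attachment and left 24 hr, and signal loss in luminescence marks inhibition.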
S2 tox – Viability Counterscreen for Primary qHTS for Inhibitors of ATXN expression | AID 651635, 2014 | S2 cells (HEK-293 line with an ATXN2-luciferase reporter) viability, CellTiter-Fluor protease fluorescence, 24 h | Potency, µM (series often up to 56.7 µM), most hits filed as cytotoxic | actives 0.49% (n = 400,000); further: nearly all actives have a fitted effect of over 40% in size
TGFb inhibitor – qHTS for Inhibitors of TGF-b; Potency, µM (top dose mostly 46.1 µM), for the others: at the top dose activity, negative = inhibition, usual class: inhibitors; actives 1.2% (n = 410,000); HepG2 CAGA-GFP TGF-b/SMAD3 reporter, GFP fluorescence, 18 h; TGF-beta stimulated, 500 pg/mL final; further: on the % scale 0 is the no-effect control and ±100 the full control effect; nearly all actives have a fitted effect of over 65% in size
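First, reporter cells (HEPG2 CAGA-GFP) rested 2 h at 37 degrees C. Next, compounds were pinned in and TGF-beta added to 500 pg/mL final. After 18 h, GFP was imaged per cell and summed per well.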
GLP1R ag – qHTS of GLP-1 Receptor Agonists; Glucagon-like peptide 1 receptor (Homo sapiens), P43220; HEK293 GLP-1R CRE-luciferase, luminescence, 4-6 h; cells express a hypersensitive GLP-1R form; Potency, µM (titrated, usually from 45.6 µM), for the others: at the highest dose activation, hits mostly activators; actives 0.007% (n = 380,000); further: % of control where 0% means no effect
HepG2 viability – qHTS for Inhibitors of TGF-b: Cytotox Counterscreen. HepG2 CAGA-GFP viability, ATP luminescence, 18 h. Potency, µM (titrated, usually from 46.1 µM), for the others: at the top dose activity change, negative = cytotoxicity, hits mostly cytotoxic. actives 0.76% (n = 410,000). AID 588856, 2011
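HepG2 CAGA-GFP cells (1000/well, DMEM with 1% FBS) received compound, then TGF-beta at 500 pg/mL final, and were incubated 18 hours at 37 degrees C. Viability was read by CellTiter-Glo luminescence. Media-only wells were set as complete cell-killing and DMSO as no toxicity.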
* = called active by the depositor; i = inactive; u = inconclusive; x = no result given. Compounds with a hit are over-represented: about 3.7% of the library has one in this group of screens. The call rests on the fitted dose curve; in most records, active means well fitted curve in the direction sought with a large enough effect; inconclusive means small, poorly fitted or top-dose-only effect, or another doubt; inactive means no such curve, though single readings can be large; an effect the other way counts as inactive or inconclusive. Potency means the concentration at half of the fitted maximal effect.

SMILES	ATXN2 expr inh	GLP1R inv ag	S2 tox	TGFb inhibitor	GLP1R ag	HepG2 viability
Cc1cc(C)c(NC(=O)Nc2sc3nc4n(c(=O)c3c2C)CCC(C)CC4)c(C)c1 (stereo not drawn)	6.2%	-5.5%	i	11.1%	x	-20.4%
COc1ccc(C(=O)C(CCCCC(CN(C)C)C(=O)c2ccc(OC)cc2)CN(C)C)cc1 (stereo not drawn)	-9.5%	0.0%	x	-1.7%	17.4%	-28.8%
Cc1ccccc1Nc1cc(C(=O)NCCc2ccc(Cl)cc2)c2ccccc2n1	u	u	u	u	x	-33.9%
COc1ccccc1CN1CCC(CNC(=O)c2cnn(-c3ccc(Cl)cc3)c2C2CCN(C(=O)OC(C)(C)C)CC2)CC1	x	u	x	10µM*	x	-108.3%
O=C(Nc1ccc(F)c(Cl)c1)c1cc(S(=O)(=O)N2CCCc3ccccc32)ccc1F	x	u	x	u	x	-10.5%
Cc1cc(Cl)c(OCCOCCN2CCN(C)CC2)c(Br)c1	-6.6%	u	i	1.3%	11.6%	-18.8%
CN(Cc1cccc(C(F)(F)F)c1)C(=O)C1CCC(=O)N(CC2CCCCC2)C1 (stereo not drawn)	x	u	u	u	11.3%	-37.7%
CCc1sc(-c2cc3cccc(OC)c3oc2=O)nc1-c1ccccc1	x	x	x	-3.6%	x	-6.6%
O[C@@H]1CN(CC2CCCCC2)[C@@H](c2ccccc2)C[C@H]1n1cc(-c2ccc(F)cc2)nn1	u	3.98µM*	u	u	-0.7%	-17.4%
Cc1ccccc1NC(=O)C(=Cc1ccc(C(=O)O)cc1)C(=O)Nc1ccccc1C	10.6µM*	6.31µM*	u	u	-1.9%	-35.9%
CC[C@@H](C)[C@H](CNC)NC[C@@H](Cc1cccc2ccccc12)NCCc1cccc(C(F)(F)F)c1	-22.3%	-15.9%	35.5µM*	u	-6.7%	-110.2%
CN(C)N(Cc1ccccc1)C(=O)C(O)(c1ccccc1)c1ccccc1	x	12.6µM*	i	13.5%	-0.7%	1.0%
O=C(c1cc(Br)ccc1O)N(Cc1ccco1)Cc1cccs1	x	x	x	u	x	-55.9%
CC(C)C[C@H](NC(=O)c1[nH]cnc1C(=O)Nc1ccccc1)C(=O)OC(C)(C)C	u	u	u	15.8µM*	-6.3%	-120.9%
CC(C)Oc1ccc(C(=O)Nc2nnc(SCC(=O)N3CCOCC3)s2)cc1	10µM*	u	i	6.8%	-13.8%	10.5%
CN1CCN(c2ccc(NC(=O)c3ccc4ccccc4c3)cc2)CC1	14.1µM*	2µM*	i	-0.7%	0.9%	-8.5%
OCCOCCNc1ncnc2c1c(-c1ccccc1)cn2-c1ccccc1	-14.3%	2.5%	i	16.4%	27.4%	-11.0%
O=C(C[C@H]1C[C@H](C(=O)N2CCOCC2)[C@@]2(CCC3CCCC3)c3[nH]c4cc(-c5ccco5)ccc4c3CCN2C1=O)NCCC1=CCCCC1	-30.5%	10µM*	u	u	-0.6%	-7.6%
Cc1cc(NCCCn2ccnc2)n2nc(C)c(-c3ccccc3)c2n1	43.6%	111.1%	i	-7.7%	u	-25.7%
Cc1ccnn1CC(=O)N1CCOc2c(cc(-c3ncc(C(F)(F)F)cc3Cl)cc2OCC2CCCO2)C1 (stereo not drawn)	x	x	i	x	x	x
Cc1cc(C(=O)Nc2cccc(-c3nc(CNC(=O)c4sc(C)nc4C)c(C)o3)c2)c(C)o1	x	x	i	x	x	x
Cc1ccc(S(=O)(=O)NCc2c(Cl)cccc2Oc2ccccc2)cc1	-17.8%	u	i	u	4.8%	3.1%
Cc1ccc(-c2ocnc2C(=O)Nc2ccccc2NC(=O)c2ccccn2)cc1	-21.4%	u	i	u	12.8%	-39.2%
CCN(CC)C(=O)[C@H]1C[C@H](CC(=O)NCC23CC4CC(CC(C4)C2)C3)C(=O)N2CCc3c([nH]c4ccc(Cl)cc34)[C@]12C	u	u	u	12.6µM*	-0.3%	-92.3%
Cc1c(C(=O)NCC2CCCN(C)C2)cnn1-c1ncc2c(n1)-c1ccccc1CCC2 (stereo not drawn)	x	x	i	x	x	x
SMILES	ATXN2 expr inh	GLP1R inv ag	S2 tox	TGFb inhibitor	GLP1R ag	HepG2 viability
CN(C)CCNC(=O)Nc1ccc(Cl)c(Cl)c1	u	11.2µM*	i	-7.8%	-13.9%	-8.3%
COc1cccc(COCCN2CCN(S(=O)(=O)c3ccccc3)CCC2=O)c1	x	x	x	-0.2%	x	-0.1%
Cc1ccccc1N=C1Nc2ccc(Cl)cc2N[C@]12C[C@H]1CCCC(=O)N3CC[C@@H](C2)[C@@H]13	x	x	x	4.4%	x	7.6%
CC(C)(C)n1ncc2c(=O)n(Cc3cccc(F)c3)cnc21	x	x	x	-16.9%	x	3.9%
Cc1ccc(Cl)cc1-n1ncc2c(Nc3cccc(C)c3C)ncnc21	u	u	i	-7.7%	x	-58.0%
OC[C@@H]1[C@@H](c2ccccc2)C(c2cccc(Cl)c2)=NN1c1ccccc1	-30.5%	u	x	u	-1.6%	-114.9%
C=C1CCN([C@@H](Cc2ccccc2)C(=O)NCc2ccc(Cl)c(Cl)c2)S(=O)(=O)c2ccccc21	-10.2%	11.2µM*	i	-24.4%	2.6%	-1.6%
O=C(Oc1c(Cl)cc(Cl)c2cccnc12)c1cccc([N+](=O)[O-])c1	20µM*	12.6µM*	i	u	2.1%	-4.9%
COc1ccc(C(=O)c2cn(Cc3ccc(F)cc3)c3ccc(C)cc3c2=O)cc1	u	u	17.8µM*	u	x	-6.8%
CCOC(=O)c1c(CSc2ccccc2)n(C)c2cc(Br)c(OCC(O)CNC(CO)(CO)CO)cc12 (stereo not drawn)	u	8.91µM*	x	u	0.4%	-101.2%
COc1ccc(C(=O)Nc2ccc(N3CCN(C)CC3)cc2)cc1	x	12.6%	u	-2.7%	6.5%	-3.6%
Cc1ccc(S(=O)(=O)N2CCC(N3CCN(C)CC3)CC2)cc1Cl	-12.7%	2.51µM*	u	-20.7%	7.3%	9.0%
CCOC(=O)c1c2c(n(-c3ccc(OC)cc3)c1C)C(=O)C(=O)c1ccccc1-2	8.91µM*	u	8.91µM*	u	-5.4%	3.16µM*
COCCCNC(=O)c1ccccc1Oc1ccccc1	-4.7%	-8.7%	i	-3.3%	3.1%	9.0%
O=C(Nc1ccccc1O)c1cc(S(=O)(=O)N2CCCC2)ccc1Cl	-11.1%	u	i	u	x	-29.5%
Cc1cc(N2CCN(C)CC2)nc2ccc(NC(=O)Nc3ccccc3)cc12	-19.2%	u	x	u	x	12.6µM*
